Holding throughout (test): NCI-60 one-dose screen, 48 h (100 = growth as untreated, 0 = no growth, -100 = all killed)
Common to all, as to settings: 10 µM

The subject of experiment [1] is RPMI-8226 leukemia.
The test system of experiment [2] is OVCAR-8 ovarian.
Experiment [3] deals with OVCAR-5 ovarian.
The subject of experiment [4] is OVCAR-4 ovarian.
Experiment [5] deals with SK-OV-3 ovarian.
The subject of experiment [6] is IGROV1 ovarian.
Experiment [7] has as its system OVCAR-3 ovarian.
Experiment [8] relates to HS 578T breast.
Experiment [9] relates to NCI/ADR-RES ovarian.
The test system of experiment [10] is T-47D breast.
Experiment [11] relates to BT-549 breast.
For experiment [12], the system named is MDA-MB-435 melanoma.
The subject of experiment [13] is SW-620 colon.
The subject of experiment [14] is MCF7 breast.
Experiment [15] deals with HCT-116 colon.
Experiment [16] relates to HCC-2998 colon.
The test system of experiment [17] is KM12 colon.
The subject of experiment [18] is MDA-MB-468 breast.
Experiment [19] concerns SR leukemia.

Each structure is given as a SMILES string. Compounds without any hit were thinned out: in the full panel of roughly 83,000, 20% have a hit.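 Each cell line was grown in a 96-well plate and treated with one concentration of compound for 48 hours. Values below 10 were considered active.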 Values without a mark were called inactive. Activity calls are given as the source filed them.

In PubChem BioAssay (NCI) one finds growth data, which are given here for eight molecules.

Take `O=C(c1ccc([N+](=O)[O-])c([N+](=O)[O-])c1O)n1[nH]c(=O)c2ccccc2c1=O`: the growth in [1] is 26.6%; in experiment [2], 55.5%; in experiment [3], 110%; in [4], 78.3%; in [5], 102%; in experiment [6], 94.6%. For the same molecule, the growth in experiment [7] is 25.8%; in [8], 77.4%; in experiment [9] it was 35.5%; in experiment [10], 49.8%; in [11], 51.2%; in experiment [12], 53.7%. Further, the growth is 35.7% in experiment [13]; 30.5% in experiment [14]; 30.1% in experiment [15]; 106% in experiment [16]; 72.3% in experiment [17]; 0.114% (active) in [18].

Take `COc1ccc(/C=C/C(=O)c2ccc(NC(=O)CN3C(=O)NC(C)(c4ccccc4)C3=O)cc2)cc1` (configuration not stated): the growth is 61.6% in experiment [19]; 93.3% in [2]; 102% in experiment [3]; 78.3% in [4]; 106% in experiment [5]; 90.3% in experiment [6]. Moreover, the growth in [8] is 81.3%; in experiment [9], 102%; in experiment [10], 38.6%; in experiment [11], 71.6%; in experiment [12], 16.7%; in experiment [13] it was 88.8%. The growth in [14] is 4.86% (active); in experiment [15], 12.8%; in experiment [16], 102%; in experiment [17], 49.3%; in [18], 49.4%.

Consider `CS(=O)(=O)Nc1ccc(-c2ccc3c(c2)ncn3-c2ccc(NC(=O)Nc3ccc(Cl)c(C(F)(F)F)c3)cc2)cc1`, for which the growth is -28.6% (active) in experiment [1]; -34.8% (active) in [2]; -84.9% (active) in experiment [3]; -47.2% (active) in experiment [4]; -53.4% (active) in [5]; -43.1% (active) in [6]. The growth in experiment [7] was -54.3% (active); in [8], -33.2% (active); in experiment [9] it was -1.05% (active); in experiment [10], -31.2% (active); in experiment [11], -83.8% (active); in experiment [12], -85.4% (active). The growth in experiment [13] is -67% (active); in experiment [14], -77.8% (active); in experiment [15], -87.7% (active); in experiment [16], -73.6% (active); in experiment [17] it was -57.8% (active).

For `N#Cc1c(Cl)nc(SCc2ccc(F)cc2)nc1-c1ccc(F)cc1`, the growth in [1] was 91.4%; in experiment [2], 89.2%; in experiment [3], 95.6%; in experiment [4] it was 95%; in experiment [5], 103%; in experiment [6], 109%. The growth in experiment [7] is 111%; in experiment [8], 95.2%; in [9], 86.6%; in experiment [10], 66.8%; in experiment [11] it was 95.4%; in [12] it was 99.1%. Also, the growth in experiment [13] is 98.6%; in [14], 82.6%; in experiment [15] it was 81.5%; in [16] it was 111%.

`CC1(c2ccccc2)NC(=O)N(CC(=O)Nc2ccc(C(=O)/C=C/c3ccccc3)cc2)C1=O` (configuration not stated): the growth in [19] is 14.4%; in [2], 65.1%; in experiment [3], 89.2%; in experiment [4], 60.9%; in [5] it was 121%; in experiment [6], 61.7%. Also, the growth was 37.7% in [7]; 71.5% in experiment [8]; 87.5% in experiment [9]; 18.3% in [10]; -23% (active) in experiment [12]; 32.4% in experiment [13]. Further, the growth was -19.6% (active) in experiment [14], -65% (active) in [15], -15.6% (active) in experiment [16] and -73% (active) in [17].

In the case of `CN(C)c1ccc(/C=C/C(=O)c2ccc(NC(=O)CN3C(=O)NC(C)(c4ccccc4)C3=O)cc2)cc1` (configuration not stated), the growth is 42.7% in experiment [19]; 67.1% in [2]; 86% in experiment [3]; 55.4% in experiment [4]; 117% in experiment [5]; 86.7% in [6]. Further, the growth is 61.7% in experiment [7]; 78% in [8]; 86.6% in experiment [9]; 22.1% in [10]; 49.6% in experiment [11]; 34% in experiment [12]. The growth was 74.5% in [13]; 11.8% in experiment [14]; 26.4% in experiment [15]; 38.5% in experiment [16]; 23.7% in experiment [17]; 7.04% (active) in experiment [18].

In the case of `Cc1ccc(C(=O)NCCCNc2nc(Nc3ccc(N4CCN(C)CC4)cc3)nc3ccsc23)cc1`, the growth in experiment [1] is 10.1%; in experiment [2], 29.2%; in [3], 69.1%; in experiment [4] it was 39.6%; in experiment [5], 92.9%; in [6], 69.2%. In addition, the growth is 31% in experiment [7]; 66.9% in experiment [8]; 46.5% in experiment [9]; 4.51% (active) in [10]; 65.4% in experiment [11]; 43.9% in [12]. The growth in experiment [13] was 31.6%; in [14] it was 16.6%; in [15] it was 9.28% (active); in [16], 43.7%; in [17] it was 37.2%.

On to `CC1(C)CC[C@]2(C(=O)O)CC[C@]3(C)C(=CC[C@@H]4[C@@]5(C)C/C(=C/c6ccncc6)[C@H](O)C(C)(C)[C@@H]5CC[C@]43C)[C@@H]2C1`, for which the growth is 19% in [1]; 44.5% in experiment [2]; 67.6% in [3]; 42.6% in [4]; 65% in [5]; 49.1% in experiment [6]. Also, the growth was 40.9% in [7]; 52.7% in experiment [8]; 32.7% in experiment [9]; 43.6% in experiment [10]; 50.8% in experiment [11]; 54.8% in experiment [12]. The growth in experiment [13] was 34.6%; in [14], 24.4%; in experiment [15] it was 26%; in experiment [16], 49.1%; in experiment [17] it was 21.1%; in experiment [18] it was 5.27% (active).
